Holding throughout (assay): protein-binding microarray (PBM); PBM: ~300 nM protein, 6 mM HEPES pH 7.8, 80 mM KCl, 0.5 mM EDTA, 0.5 mM EGTA, 6% glycerol, 35 ng/ul poly-dIdC, 1% milk, 1 h, room temperature; Ap Aiptasia and Nv Nematostella (sea anemones) / Co Capsaspora / Aq Amphimedon (sponge) / Dm Drosophila / Hu human; RHD is the Rel homology domain; high values mean tight binding
What all share (details): dsDNA, one strand shown

In one assay the target is T1, GST-Ap-NF-kB RHD (Exaiptasia pallida (Aiptasia), UniProt A0A913YAJ5 2-422).
T1 sequence: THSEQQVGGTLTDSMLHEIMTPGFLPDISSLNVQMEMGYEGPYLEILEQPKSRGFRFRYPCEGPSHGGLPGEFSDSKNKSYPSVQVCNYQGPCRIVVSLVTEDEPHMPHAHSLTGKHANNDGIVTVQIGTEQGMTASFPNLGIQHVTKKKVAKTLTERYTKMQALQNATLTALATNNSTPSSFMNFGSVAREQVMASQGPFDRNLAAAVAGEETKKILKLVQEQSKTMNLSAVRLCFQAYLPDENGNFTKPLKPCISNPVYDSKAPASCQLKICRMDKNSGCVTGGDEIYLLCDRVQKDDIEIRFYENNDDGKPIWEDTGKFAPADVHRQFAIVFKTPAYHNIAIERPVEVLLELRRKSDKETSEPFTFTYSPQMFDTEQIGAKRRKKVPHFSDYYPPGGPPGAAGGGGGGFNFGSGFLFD

For assay [1], the target named is T2, GST-Nv-NF-kB (Cys allele) (Nematostella vectensis, UniProt E5G601 2-411).
T2 sequence: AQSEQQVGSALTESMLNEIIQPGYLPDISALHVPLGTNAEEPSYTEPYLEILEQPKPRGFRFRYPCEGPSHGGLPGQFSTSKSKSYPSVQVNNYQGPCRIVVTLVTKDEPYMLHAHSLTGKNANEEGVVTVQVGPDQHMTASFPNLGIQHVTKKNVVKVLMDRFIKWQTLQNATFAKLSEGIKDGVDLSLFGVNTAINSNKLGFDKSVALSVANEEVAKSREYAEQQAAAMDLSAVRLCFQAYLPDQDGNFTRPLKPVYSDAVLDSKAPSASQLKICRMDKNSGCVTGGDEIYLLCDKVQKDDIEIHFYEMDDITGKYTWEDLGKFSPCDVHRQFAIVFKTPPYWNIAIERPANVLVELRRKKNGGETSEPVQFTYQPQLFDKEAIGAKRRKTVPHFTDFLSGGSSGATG

The target in assay [2] is T3, GST-Nv-NF-kB (Ser allele) (Nematostella vectensis, UniProt A7UNT2 2-411).
T3 sequence: T2 sequence with Q21R, C66S, S207N, E215Q, V217A, E225K, A268E, D399E

Another assay addresses T4, GST-Co-NF-kB (Capsaspora owczarzaki, UniProt F1ARL5 200-546).
T4 sequence: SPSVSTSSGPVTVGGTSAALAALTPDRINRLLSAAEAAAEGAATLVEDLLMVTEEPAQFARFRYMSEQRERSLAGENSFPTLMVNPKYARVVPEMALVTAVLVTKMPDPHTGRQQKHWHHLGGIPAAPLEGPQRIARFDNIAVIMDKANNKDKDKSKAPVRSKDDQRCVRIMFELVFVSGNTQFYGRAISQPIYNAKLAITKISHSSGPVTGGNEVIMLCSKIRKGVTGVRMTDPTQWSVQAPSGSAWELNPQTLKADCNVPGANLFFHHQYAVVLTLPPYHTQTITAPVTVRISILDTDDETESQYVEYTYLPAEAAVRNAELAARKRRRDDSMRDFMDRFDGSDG

The next assay concerns the target T5, GST-Dm-Relish (Drosophila melanogaster, UniProt Q94527 99-473).
T5 sequence: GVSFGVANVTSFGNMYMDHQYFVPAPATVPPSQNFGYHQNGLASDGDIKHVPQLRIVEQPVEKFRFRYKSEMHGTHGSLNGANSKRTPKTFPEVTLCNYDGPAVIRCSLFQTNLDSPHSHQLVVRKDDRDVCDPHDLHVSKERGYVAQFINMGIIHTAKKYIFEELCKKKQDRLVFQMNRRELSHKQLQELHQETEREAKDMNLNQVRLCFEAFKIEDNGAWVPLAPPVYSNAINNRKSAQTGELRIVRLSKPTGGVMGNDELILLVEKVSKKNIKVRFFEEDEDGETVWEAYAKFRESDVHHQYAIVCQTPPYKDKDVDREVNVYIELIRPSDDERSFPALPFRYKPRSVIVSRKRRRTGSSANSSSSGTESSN

A further assay deals with T6, GST-Aq-NF-kB (Amphimedon queenslandica, UniProt A9Y5G7 2-389).
T6 sequence: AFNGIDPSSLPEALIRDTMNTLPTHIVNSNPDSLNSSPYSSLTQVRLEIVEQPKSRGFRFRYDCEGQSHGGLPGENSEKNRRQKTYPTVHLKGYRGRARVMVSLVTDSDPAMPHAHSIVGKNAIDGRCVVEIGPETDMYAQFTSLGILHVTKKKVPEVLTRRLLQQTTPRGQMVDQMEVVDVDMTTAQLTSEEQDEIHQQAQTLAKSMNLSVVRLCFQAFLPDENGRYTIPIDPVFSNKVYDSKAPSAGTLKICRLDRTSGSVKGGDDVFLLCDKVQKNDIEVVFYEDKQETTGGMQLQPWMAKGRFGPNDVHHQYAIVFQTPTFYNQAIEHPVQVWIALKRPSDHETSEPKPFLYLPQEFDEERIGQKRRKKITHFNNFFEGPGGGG

Another assay has as its target GST-Hu-p50 (Homo sapiens, UniProt P19838 7-356).

Residue numbers refer to the chain shown, from its start.

Chain of GST-Hu-p50 (P19838 7-356): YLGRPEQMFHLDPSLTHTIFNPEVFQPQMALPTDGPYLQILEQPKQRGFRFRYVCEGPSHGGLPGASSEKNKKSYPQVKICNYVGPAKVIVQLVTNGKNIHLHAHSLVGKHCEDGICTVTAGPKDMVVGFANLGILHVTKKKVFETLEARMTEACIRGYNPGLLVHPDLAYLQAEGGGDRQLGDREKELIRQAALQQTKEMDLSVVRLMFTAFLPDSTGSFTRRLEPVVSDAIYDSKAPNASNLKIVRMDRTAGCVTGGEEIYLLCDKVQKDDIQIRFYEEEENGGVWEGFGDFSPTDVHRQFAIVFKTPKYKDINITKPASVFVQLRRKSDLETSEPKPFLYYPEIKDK

In the case of “CCGATTAACATCAACAAATCCCCTGATGTTAATCGGGTCTTGATTCGCTTGACGCTGCTG”, the binding signal stood at 7.43 z-score with GST-Ap-NF-kB RHD; 7.95 z-score in assay [1]; 10.9 z-score in assay [2]; 4.14 z-score with GST-Co-NF-kB; 6.61 z-score in the assay with GST-Dm-Relish; 5.53 z-score in the assay with GST-Aq-NF-kB. The sequence further displayed a binding signal in the assay with GST-Hu-p50 of 7.22 z-score.

Take “CCGATTAACATCAAAACCCCCCCTGATGTTAATCGGGTCTTGATTCGCTTGACGCTGCTG”: the binding signal stood at 8.72 z-score in the assay with GST-Ap-NF-kB RHD; 6.19 z-score in assay [1]; 6.72 z-score in assay [2]; 6.13 z-score with GST-Co-NF-kB; 9.97 z-score in the assay with GST-Dm-Relish; 7.1 z-score with GST-Aq-NF-kB. The sequence further came in with a binding signal with GST-Hu-p50 of 6.53 z-score.

On to “CCGATTAACATCAACCATTCCCCTGATGTTAATCGGGTCTTGATTCGCTTGACGCTGCTG”, for which the binding signal with GST-Ap-NF-kB RHD was found to be 5.66 z-score; in assay [1], 6.61 z-score; in assay [2], 7.06 z-score; with GST-Co-NF-kB it was 4.68 z-score; in the assay with GST-Dm-Relish, 1.96 z-score; with GST-Aq-NF-kB, 4.45 z-score. Moreover, in the assay with GST-Hu-p50, the binding signal was determined as 4.88 z-score.

On to “CCGATTAACATCAATAATTACCCTGATGTTAATCGGGTCTTGATTCGCTTGACGCTGCTG”, for which the binding signal stood at 2.91 z-score in the assay with GST-Ap-NF-kB RHD; 4.26 z-score in assay [1]; 4.81 z-score in assay [2]; 3.12 z-score in the assay with GST-Co-NF-kB; 3.09 z-score with GST-Dm-Relish; 3.72 z-score with GST-Aq-NF-kB. For the same sequence, the binding signal with GST-Hu-p50 was found to be 3.55 z-score.

On to “CCGATTAACATCAGGGGGTAACATGATGTTAATCGGGTCTTGATTCGCTTGACGCTGCTG”, for which the binding signal with GST-Ap-NF-kB RHD worked out at 4.79 z-score; in assay [1], 3.69 z-score; in assay [2], 4.43 z-score; in the assay with GST-Co-NF-kB, 7.22 z-score; in the assay with GST-Dm-Relish it was 2.49 z-score; in the assay with GST-Aq-NF-kB, 3.72 z-score. For the same sequence, the binding signal with GST-Hu-p50 is 4.06 z-score.

On to “CCGATTAACATCAGGGGGTGGGATGATGTTAATCGGGTCTTGATTCGCTTGACGCTGCTG”, for which the binding signal was 2.8 z-score in the assay with GST-Ap-NF-kB RHD; 2.48 z-score in assay [1]; 3.52 z-score in assay [2]; 3.22 z-score with GST-Co-NF-kB; 3.58 z-score with GST-Dm-Relish; 3.34 z-score with GST-Aq-NF-kB. The same sequence showed a binding signal in the assay with GST-Hu-p50 of 3.07 z-score.

Regarding “CCGATTAACATCACCCGGGAAACTGATGTTAATCGGGTCTTGATTCGCTTGACGCTGCTG”, the binding signal with GST-Ap-NF-kB RHD worked out at 2.48 z-score; in assay [1], 2.39 z-score; in assay [2], 3.08 z-score; with GST-Co-NF-kB, 4.78 z-score; in the assay with GST-Dm-Relish, 1.11 z-score; with GST-Aq-NF-kB it was 2.32 z-score. The same sequence returned a binding signal in the assay with GST-Hu-p50 of 1.81 z-score.

As for “CCGATTAACATCAGGGGGAACCATGATGTTAATCGGGTCTTGATTCGCTTGACGCTGCTG”, the binding signal amounted to 7.4 z-score with GST-Ap-NF-kB RHD; 6.04 z-score in assay [1]; 7.3 z-score in assay [2]; 8.58 z-score with GST-Co-NF-kB; 5.08 z-score with GST-Dm-Relish; 4.5 z-score with GST-Aq-NF-kB. Moreover, the binding signal with GST-Hu-p50 is 5.84 z-score.

In the case of “CCGATTAACATCAAATAGTCCCCTGATGTTAATCGGGTCTTGATTCGCTTGACGCTGCTG”, the binding signal in the assay with GST-Ap-NF-kB RHD was 7.11 z-score; in assay [1] it was 7.06 z-score; in assay [2], 6.71 z-score; with GST-Co-NF-kB, 4.46 z-score; with GST-Dm-Relish, 5.51 z-score; in the assay with GST-Aq-NF-kB it was 6.32 z-score. The binding signal in the assay with GST-Hu-p50 stood at 5.39 z-score.

On to “CCGATTAACATCACCCCACCCCCTGATGTTAATCGGGTCTTGATTCGCTTGACGCTGCTG”, for which the binding signal in the assay with GST-Ap-NF-kB RHD stood at 3.67 z-score; in assay [1], 2.66 z-score; in assay [2], 3.49 z-score; in the assay with GST-Co-NF-kB, 3.94 z-score; with GST-Dm-Relish it was 4.21 z-score; with GST-Aq-NF-kB it was 3.4 z-score. In the assay with GST-Hu-p50, this sequence gave a binding signal of 3.36 z-score.

“CCGATTAACATCAGGGTATTTAATGATGTTAATCGGGTCTTGATTCGCTTGACGCTGCTG”: the binding signal was found to be 2.74 z-score with GST-Ap-NF-kB RHD; 4.26 z-score in assay [1]; 4.73 z-score in assay [2]; 1.37 z-score with GST-Co-NF-kB; 3.25 z-score with GST-Dm-Relish; 4.14 z-score in the assay with GST-Aq-NF-kB. In the assay with GST-Hu-p50, this sequence yielded a binding signal of 4.41 z-score.

Values taken from publication PMC5700166.
